Results: PubChem BioAssay (EPA / NIEHS)
Where “and” joins values, the source holds several entries; their conditions need not be identical. Equal entries are not always repeated. Results filed as inconclusive are left out. A structure can be active in one record and inactive in another. Calls of active or inactive are those of the source. The calls were made as follows, unless noted: active = hit-call score of the fitted dose curve at least 0.9, where 1 is the maximum; inactive = score below 0.9.

Experiments:
[1] = CCTE_Shafer_MEA_dev_per_burst_interspike_interval: CCTE's Neural Network Formation Assay for Burst Interspike Interval, Shafer Lab (AID 2284044);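 also: mean spike spacing inside bursts as AUC over recordings on days 5 7 9 12; potency for a decrease of within-burst interspike interval below DMSO level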
Method in brief: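 Neurons from rat cortex plated onto PEI-coated MEA wells with laminin […] at 1.5 x 10^5 cells/well, then treated from day 0. Media and compound fully replaced on DIV 5 and 9. Extracellular spontaneous firing recorded four times; interspike interval per burst summarised as AUC.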

[2] = CCTE_Shafer_MEA_dev_burst_duration_mean: CCTE's Neural Network Formation Assay for Mean Burst Duration, Shafer Lab (AID 2284045);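 also: curve fitted for loss meaning shorter burst duration than DMSO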
Method in brief: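 Network-formation assay in primary rat cortical neurons; treatment spans twelve days of development. Mean burst duration per well is integrated by trapezoidal AUC and fitted in the loss-of-signal direction against DMSO baseline.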

[3] = CCTE_Shafer_MEA_dev_interburst_interval_mean: CCTE's Neural Network Formation Assay for Mean Interburst Interval, Shafer Lab (AID 2284046);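 also: well-mean interburst interval of bursting electrodes as AUC over four recording days; curve fitted for decrease in interburst interval relative to DMSO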
Method in brief: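 Primary rat cortical neurons on PEI-coated 48-well MEA plates (laminin added with cells at plating) (16 electrodes/well), exposed from plating day 0 with renewal at DIV 5 and 9. Mean inter-burst interval averaged over bursting electrodes, AUC across days 5, 7, 9, 12; DMSO baseline.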

[4] = CCTE_Shafer_MEA_dev_inter_network_spike_interval_mean: CCTE's Neural Network Formation Assay for Mean Inter-network Spike Interval, Shafer Lab (AID 2284047);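 as to AC50: potency for a decrease in mean inter-network spike interval below DMSO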
Method in brief: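 Mean time between consecutive network-spike peaks, recorded extracellularly (adaptive spike detection) on DIV 5, 7, 9 and 12, summarized as trapezoidal AUC. Rat cortical cultures on MEAs dosed continuously days 0–12, re-dosed at feeds; loss-of-signal fit relative to DMSO.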

[5] = CCTE_Shafer_MEA_dev_network_spike_number: CCTE's Neural Network Formation Assay for Number of Network Spikes, Shafer Lab (AID 2284048);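 also: synchronized bursts across electrodes counted on days 5 7 9 12 and integrated as AUC; fit as a loss of signal meaning fewer network spikes than DMSO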
Method in brief: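 Extracellular recordings from 16-electrode wells track network formation in rat cortical cultures under continuous treatment from plating. The endpoint is network spike number, expressed as AUC across DIV 5–12 relative to DMSO vehicle.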

[6] = CCTE_Shafer_MEA_dev_network_spike_peak: CCTE's Neural Network Formation Assay for Mean Number of Electrodes in Network Spike, Shafer Lab (AID 2284049);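 also: fitted for loss of signal meaning fewer electrodes in network spikes than DMSO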
Method in brief: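 Continuous 12-day exposure of rat cortical cultures, starting at plating, on MEA plates. Endpoint: electrodes participating in network-spike peaks, AUC across DIV 5–12, DMSO as negative control.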

[7] = CCTE_Shafer_MEA_dev_network_spike_duration_std: CCTE's Neural Network Formation Assay for Standard Deviation of Network Spike Duration, Shafer Lab (AID 2284052);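 also: hits are decreases in network spike duration SD versus DMSO vehicle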
Method in brief: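 Network spike duration variability was collapsed across recordings on days 5, 7, 9 and 12 by trapezoidal area-under-curve and fitted downward against DMSO. Cultures were rat cortical neurons on PEI-coated MEA plates, dosed continuously from plating, refed with compound DIV 5/9.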

[8] = CCTE_Shafer_MEA_dev_per_network_spike_spike_number_mean: CCTE's Neural Network Formation Assay for Mean Number of Spikes in a Network Spike, Shafer Lab (AID 2284053)
Method in brief: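 Mean spike count within each network spike, taken in a 0.05 s window at its peak, was recorded on days 5, 7, 9 and 12 and integrated as trapezoidal area under the curve. Rat cortical cultures on MEA plates received continuous compound from day 0, refreshed at medium changes on DIV 5 and 9.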

[9] = CCTE_Shafer_MEA_dev_per_network_spike_spike_percent: CCTE's Neural Network Formation Assay for Percent of Spikes in a Network Spike, Shafer Lab (AID 2284054)
Method in brief: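 Developing networks of rat cortical neurons are dosed at day 0 and recorded extracellularly four times up to day 12. The endpoint is the area under the curve of percent spikes in network spikes, fitted in the negative direction relative to DMSO.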

[10] = CCTE_Shafer_MEA_dev_AB: CCTE's Alamar Blue Assay for Cytotoxicity in the Neural Network Formation Assay, Shafer Lab (AID 2284083; active = hit-call score of the fitted dose curve at least 0.9, where 1 is the maximum;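 also: resazurin reduction fluorescence as viability of cultured neurons; twelve days of exposure from plating with re-dosing on DIV 5 and 9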)
Method in brief: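 Resazurin fluorescence, relative to DMSO, gauges viability after twelve days of exposure that began at plating of rat cortical neurons (1.5 x 10^5 cells/well, 48-well MEA); treatment renewed with full medium exchange on DIV 5 and 9.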

[11] = CCTE_Shafer_MEA_dev_mutual_information_norm: CCTE's Neural Network Formation Assay for Mutual Information Normalization, Shafer Lab (AID 2284091);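 also: mutual information between electrodes summarised as area under curve across four recording days; potency is for a decrease in mutual information relative to DMSO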
Method in brief: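 Exposure of primary rat cortical neurons began at plating and ran to DIV 12, with full media and treatment renewal after DIV 5 and 9 recordings. Mutual information AUC (DIV 5–12) was analysed for loss versus DMSO.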

[12] = CCTE_Mundy_HCI_Cortical_Synap_Neur_Matur_NeuriteSpotCountPerNeuriteLength: CCTE's Synaptogenesis and Neurite Maturation Assay in rat cortical cells for Neurite Spot Count per Neurite Length, Mundy Lab (AID 2284210)
Method in brief: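 Neurite-associated synapse density (synaptophysin puncta per unit neurite length) is measured by fluorescence high-content imaging in rat cortical cultures treated from DIV 7 and fixed at DIV 12, with DMSO as negative control.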

[13] = CCTE_Mundy_HCI_Cortical_NOG_NeuriteLength: CCTE's Neurite Outgrowth Assay in rat cortical cells for Neurite Length, Mundy Lab (AID 2284213);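 also: neurites imaged about 48 to 50 h after chemical exposure began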
Method in brief: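 First, rat primary cortical cells were plated and, 2 h later, given test chemical as a 1/10 dilution. Finally, βIII-tubulin immunostaining enabled automated imaging of neurite length.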

[14] = CCTE_Mundy_HCI_Cortical_Synap_Neur_Matur_NeuriteLength: CCTE's Synaptogenesis and Neurite Maturation Assay in rat cortical cells for Neurite Length, Mundy Lab (AID 2284214)
Method in brief: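 DMSO-normalised neurite length, from high-content imaging of anti-MAP2-stained rat cortical cells fixed at DIV 12. Glia were suppressed with AraC (DIV 5) before chemical exposure from DIV 7.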

[15] = CCTE_Mundy_HCI_Cortical_Synap_Neur_Matur_NeuriteSpotCountPerNeuron: CCTE's Synaptogenesis and Neurite Maturation Assay in rat cortical cells for Neurite Spot Count per Neuron Count, Mundy Lab (AID 2284215)
Method in brief: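 Rat cortical primary cultures; AraC DIV 5 to arrest glia; dosing + media change DIV 7; fixed DIV 12. Anti-MAP2/anti-synaptophysin, Hoechst nuclei; HCI puncta count per neuron, positive fitting direction vs DMSO.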

[16] = CCTE_Mundy_HCI_Cortical_Synap_Neur_Matur_SynapseCount: CCTE's Synaptogenesis and Neurite Maturation Assay in rat cortical cells for Synapse Count, Mundy Lab (AID 2284218)
Method in brief: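 Endpoint: synapses/neuron by HCI (synaptophysin puncta on MAP2-labelled neurites, Hoechst nuclei). Rat primary cortical cells, AraC DIV 5, dosed DIV 7, fixed DIV 12; DMSO negative control.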

[17] = CCTE_Mundy_HCI_hN2_NOG_NeuriteCount: CCTE's Neurite Outgrowth Assay in human hN2 cells for Neurite Count, Mundy Lab (AID 2284219; active = hit-call score of the fitted dose curve at least 0.9, where 1 is the maximum)
Method in brief: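 In this morphology assay, hNP1-derived neurons received test chemical 2 h post-plating and were fixed two days later in warm paraformaldehyde/sucrose containing Hoechst 33342. Neurites, labelled by rabbit anti-βIII-tubulin (1:800) and Alexa Fluor-488 (1:500), were counted automatically.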

[18] = CCTE_Mundy_HCI_hN2_NOG_NeuriteLength: CCTE's Neurite Outgrowth Assay in human hN2 cells for Neurite Length, Mundy Lab (AID 2284220; active = hit-call score of the fitted dose curve at least 0.9, where 1 is the maximum)
Method in brief: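 Using βIII-tubulin immunofluorescence and Hoechst nuclear counterstain, this component quantifies neurite length in hNP1-derived neurons.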

[19] = CCTE_Mundy_HCI_hN2_NOG_NeuronCount: CCTE's Neurite Outgrowth Assay in human hN2 cells for Neuron Count, Mundy Lab (AID 2284221; active = hit-call score of the fitted dose curve at least 0.9, where 1 is the maximum)
Method in brief: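 Read-out is the number of betaIII-tubulin-positive neurons imaged by automated high-content analysis, with DMSO as negative control.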

[20] = CCTE_Mundy_HCI_Cortical_Synap_Neur_Matur_CellBodySpotCount: CCTE's Synaptogenesis and Neurite Maturation Assay in rat cortical cells for Cell Body Spot Count, Mundy Lab (AID 2284223)
Method in brief: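 Rat cortical neurons; AraC @ DIV 5; dose + media change DIV 7; fix DIV 12; anti-MAP2/anti-synaptophysin IF, Hoechst; HCI count of soma synaptophysin puncta/neuron; DMSO = negative control.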

[21] = CCTE_Mundy_HCI_hNP1_Pro_ResponderAvgInten: CCTE's Proliferation Assay in human neuroprogenitor cells, Mundy Lab (AID 2284224; active = hit-call score of the fitted dose curve at least 0.9, where 1 is the maximum;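 also: human neural progenitor cells hNP1 derived from WA09 embryonic stem cells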)
Method in brief: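 Human neuroprogenitors (hNP1, WA09 lineage) receive test chemical after 40 to 44 hours of attachment. A four-hour BrdU pulse begins twenty hours later, followed by fixation and high content imaging; signal is referenced to DMSO controls.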

[22] = CCTE_Mundy_HCI_Cortical_NOG_NeuronCount: CCTE's Neurite Outgrowth Assay in rat cortical cells for Neuron Count, Mundy Lab (AID 2284236; active = hit-call score of the fitted dose curve at least 0.9, where 1 is the maximum;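 also: neurons counted by imaging betaIII-tubulin and Hoechst stained cortical cells; cells exposed to compound for about 48 hours before fixation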)
Method in brief: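 Read-out: neuron number by high-content imaging of betaIII-tubulin (Alexa Fluor-488) and Hoechst-labelled rat primary cortical cells.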

[23] = CCTE_Mundy_HCI_hNP1_Casp3_7: CCTE's Caspase-Glo 3/7 Assay in human neuroprogenitor cells for Apoptosis, Mundy Lab (AID 2284240)
Method in brief: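 Neuroepithelial-lineage stem cells from WA09 embryonic cells were treated with chemicals after 40–44 h of culture. Twenty-four hours later, caspase-3/7 activation was detected luminescently after a 30 min room-temperature reagent step, with DMSO as baseline.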

[24] = CCTE_Mundy_HCI_Cortical_Synap_Neur_Matur_NeuronCount: CCTE's Synaptogenesis and Neurite Maturation Assay in rat cortical cells for Neuron Count, Mundy Lab (AID 2284242; active = hit-call score of the fitted dose curve at least 0.9, where 1 is the maximum;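 also: hits reduce neuron count versus DMSO baseline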)
Method in brief: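 Measured at DIV 12: fluorescently labelled neurons (Hoechst nuclei, MAP2) in rat primary cortical cultures, counted by high-content imaging. AraC suppressed glia from DIV 5; DMSO served as negative control.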

CN(C)C(=O)C(CCN1CCC(O)(c2ccc(Cl)cc2)CC1)(c1ccccc1)c1ccccc1
AC50 [1]: 92.1 nM (active) and 66.7 nM (active) and 493 nM (active) | AC50 [2]: 185 nM (active) and 33.1 nM (active) and 526 nM (active) | AC50 [3]: 581 nM (active) and 249 nM (active) and 2.56 µM (active) | AC50 [4]: 3 nM (active) and 2.62 µM (active) | outcome [4]: inactive | AC50 [5]: 32.8 nM (active) and 102 nM (active) and 172 nM (active) | AC50 [6]: 612 nM (active) and 41.5 nM (active) and 1.81 µM (active) | AC50 [7]: 262 nM (active) and 11.6 nM (active) and 736 nM (active) | AC50 [8]: 766 nM (active) and 44.5 nM (active) and 2.52 µM (active) | AC50 [9]: 2.31 µM (active) and 276 nM (active) and 2.68 µM (active) | AC50 [10]: 5.74 µM (active) and 5.44 µM (active) and 5.02 µM (active) | AC50 [11]: 112 nM (active) and 60.7 nM (active) and 621 nM (active) | AC50 [12]: 14.9 µM (active) | AC50 [13]: 6.63 µM (active) | AC50 [14]: 3.22 µM (active) | AC50 [15]: 3 µM (active) | AC50 [16]: 3.43 µM (active) | AC50 [17]: 16 µM (active) | AC50 [18]: 15.8 µM (active) | AC50 [19]: 13.9 µM (active) | AC50 [20]: 16.9 µM (active) | AC50 [21]: 50 µM (active) | AC50 [22]: 12.9 µM (active) | AC50 [23]: 16.5 µM (active) | AC50 [24]: 8.36 µM (active)
